Experimental data reported in PubChem BioAssay (NCATS).
Results filed as inconclusive are left out. Where a call stands in place of a potency, no number is given. Active and inactive are the calls of the source. The call rests on the fitted dose curve; in most records, active means well fitted inhibition curve with a large enough effect; inconclusive means small, poorly fitted or top-dose-only effect; inactive means flat fitted curve, though single readings scatter.

System: CP291
Assay: qHTS profiling for inhibitors of Plasmodium falciparum proliferation (AID 504749); further: nearly all actives have a fitted effect of over 60% in size
Settings: P. falciparum in erythrocytes, SYBR Green DNA, 72 h; series mostly up to 28.7 µM
Method in brief: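 Each compound contacts P. falciparum-infected red blood cells for 72 h at 37 C; lysis buffer (Tris, EDTA, saponin, Triton X, SYBR Green I) is added and fluorescence measured next morning; values normalized to controls.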
Potency means the concentration at half of the fitted maximal effect.

| Structure (SMILES) | Potency |
| --- | --- |
| Cc1nc2n(c(=O)c1CCN1CCC(c3noc4cc(F)ccc34)CC1)CCCC2 | inactive |
| C=C(c1ccc(C(=O)O)cc1)c1cc2c(cc1C)C(C)(C)CCC2(C)C | inactive |
| Cc1cccc(C)c1OCC(=O)N[C@@H](Cc1ccccc1)[C@@H](O)C[C@H](Cc1ccccc1)NC(=O)[C@H](C(C)C)N1CCCNC1=O | 13.5 µM (active) |
| NNc1nncc2ccccc12 | inactive |
| CC(C)c1ccc2oc3nc(N)c(C(=O)O)cc3c(=O)c2c1 | inactive |
| Cc1nc(Nc2ncc(C(=O)Nc3c(C)cccc3Cl)s2)cc(N2CCN(CCO)CC2)n1 | inactive |
| COc1ccc(C2(C#N)CCC(C(=O)O)CC2)cc1OC1CCCC1 (configuration not stated) | inactive |
| COCCCOc1ccnc(CS(=O)c2nc3ccccc3[nH]2)c1C (configuration not stated) | inactive |
| Cc1cc(=O)oc2cc(O)ccc12 | inactive |
| Clc1ccc(C(Cn2ccnc2)OCc2ccsc2Cl)c(Cl)c1 (configuration not stated) | 12 µM (active) |
| CNC[C@@H](O)[C@@H](O)[C@H](O)[C@H](O)CO | inactive |
| O=C(NCCO[N+](=O)[O-])c1cccnc1 | inactive |
| CN(c1nccc(=O)[nH]1)C1CCN(c2nc3ccccc3n2Cc2ccc(F)cc2)CC1 | inactive |
| O=C1CCc2ccc(OCCCCN3CCN(c4cccc(Cl)c4Cl)CC3)cc2N1 | inactive |
| COc1ccc2cc([C@H](C)C(=O)O)ccc2c1 | inactive |
| CC[C@]1(O)C[C@H]2CN(CCc3c([nH]c4ccccc34)[C@@](C(=O)OC)(c3cc4c(cc3OC)N(C=O)[C@H]3[C@@](O)(C(=O)OC)[C@H](OC(C)=O)[C@]5(CC)C=CCN6CC[C@]43[C@@H]65)C2)C1 | 3.38 µM (active) |
| Cc1cc(=O)c2c(O)c3c(O)cc(=O)c4c3c3c(cc(O)c1c23)C(C)(C)C=4O | 2.69 µM (active) |
